From PubChem
A selection: hits, their analogues and other compounds. The true share with any hit is near 6.9%.
Mdm2 MdmX PPI: inhibitors of human Mdm2/MdmX interaction | inhibition, % at 8 µM | O15151+Q00987 | AID 485346 | SaOS-2 split-luciferase Mdm2/MdmX complementation, luminescence | 3% of 330,000 active;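 active = inhibition of at least 50% at 8 µM in the primary screen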
CSC inhib: blocks cancer stem cells. inhibition, % at 7.5 µM. AID 2717. cancer stem cell-like cells viability, luminescence. 1.1% of 300,000 active; in the data active = inhibition above about 75%; tested in HMLE shEcad cells
MPTP inh: inhibitors of mitochondrial permeability transition pore. isolated mouse mitochondria, Ca2+ swelling absorbance, 30 min. inhibition, % at 10 µM. 1.4% of 360,000 active;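 active = inhibition of 50% or more, scaled per plate between neutral and stimulator controls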;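 note: 0% = DMSO wells given calcium and 100% = 1 mM EGTA wells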
Beta cell apopt: beta cell apoptosis inhibition; INS-1E cytokine-induced death, ATP luminescence, 48 h; percent of positive-control rescue, neutral wells zero; protection from apoptosis, % (test concentration not listed); 0.8% of 300,000 active; AID 435005;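 active = Every replicate reaches about 75%, or at least half do and their mean reaches it too, limit read from the data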;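 note: 0% = cytokine-treated negative control wells and 100% = positive control rescue; higher means more ATP so stronger rescue from cytokine killing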
SKKanGAS inh: SKKanGAS growth inhibition. S. pyogenes SKKanGAS, kanamycin growth, BacTiter-Glo, 6 h. inhibition, % at 7.5 µM. 1.3% of 300,000 active;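 active = mean replicate score, as percent of positive control median, at least 50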;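 note: strain carries kanamycin resistance gene driven by streptokinase promoter and grows in 40 µg/ml kanamycin; loss of luminescence reflects streptokinase promoter inhibition or plain growth inhibition; 0% = median of DMSO wells and 100% = positive control at its reference dose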
GRIN3A LBD mod: modulates the human NR3A ligand-binding domain. NR3A LBD differential scanning fluorimetry, Tm shift; 0% = protein alone, 100% = glycine-bound protein. Tm shift relative to glycine control, % at 25 µM. 2.5% of 340,000 active. AID 1259313;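 active = melting temperature shift of at least 10% of the positive control shift, at one fixed dose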
MPTP counter: mitochondrial membrane potential, counter-screen; inhibition, % at 10 µM; 78% of 5,000 active; isolated mitochondria, Rhodamine 123 fluorescence; shares compounds with MPTP inh; in the data active = inhibition above about 22%;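 note: 0% = DMSO vehicle and 100% = positive control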
MPTP swell DR: MPTP inhibition, dose response swelling confirmation | IC50, µM | isolated mitochondria swelling, absorbance | shares compounds with MPTP inh | 58% of 780 active; in the data active = IC50 below about 20 µM
MPTP cs DR: active in counter-screen for permeability transition pore inhibitors; shares compounds with MPTP inh; isolated mitochondria counterscreen, fluorescence read-out; IC50, µM; 49% of 780 active; in the data active = IC50 below about 80 µM
* marks the source's active call; other numbers are inactive results; . = no result given.

SMILES	Mdm2 MdmX PPI	CSC inhib	MPTP inh	Beta cell apopt	SKKanGAS inh	GRIN3A LBD mod	MPTP counter	others
Cc1ccc(OCC(=O)O/N=C(\N)Cc2ccc(Cl)cc2)cc1	-10	-13	2	-6	18	1	.
Cc1cccc(NC(=S)NC(NC(=O)OCc2ccccc2)C(Cl)(Cl)Cl)c1 (centres undefined)	19	34	74*	10	14	27*	80*
CN(c1ccccc1)S(=O)(=O)c1ccc(NC(=O)CC(=O)c2ccccc2)cc1	.	.	57*	.	.	16*	93*
O=C(COc1ncnc2ccccc12)Nc1ccc(Cl)c([N+](=O)[O-])c1	-8	-3	5	-2	-2	-12	.
S=C(NCc1ccncc1)Nc1cc(Cl)cc(Cl)c1	29	-7	68*	2	5	0	99*
Cc1nn(Cc2c(F)c(F)c(F)c(F)c2F)c(C)c1NC(=O)c1ccc(COc2ccc(Cl)cc2Cl)o1	47	37	7	21	29	1	.
CC1CN(C)C(C)CC1OC(=O)C(c1ccccc1)c1ccccc1 (centres undefined)	27	20	1	-12	0	-1	.
COc1ccc(-c2ccc(-c3cc(=O)oc4cc(OC)c(OC)c(OC)c34)cc2)cc1OC	39	.	0	.	.	2	.
c1ccc2c(c1)OCC(CNc1ncnc3sccc13)O2 (centres undefined)	.	8	99*	107*	-3	-4	103*
CC(C)(C)S(=O)N1Cc2cc(CO)ccc2[C@@H]1CCO (some centres undefined)	.	.	0	.	.	-1	.
CCN(CC)c1ccc(N=Cc2ccc(N(CC)CC)cc2O)cc1	15	11	77*	63	8	0	-8
COCC(C)NS(=O)(=O)c1ccc(C(=O)NC(Cc2ccccc2)c2ccccc2)cc1 (centres undefined)	8	11	1	-5	4	-3	.
O=c1c(Sc2ccccc2)c(C(F)(F)F)[nH]n1-c1ccccc1	-22	42	70*	2	1	4	89*
C=CC(=O)Nc1cccc(Oc2ccnc(Nc3ccc(N4CCN(C)CC4)cc3)n2)c1	.	.	0	.	.	-13	.
CCOC(=O)C1=C(COC(=O)c2ccc(C)c(S(=O)(=O)N3CCOCC3)c2)NC(=O)NC1C (centres undefined)	20	.	2	.	.	-2	.
Cc1ccc(NC(=S)Nc2nc(CC(=O)Nc3ccccc3)cs2)cc1	4	-4	78*	12	22	17*	84*
CN1CCc2c(OCC(=O)N3CCC(Cc4ccccc4)CC3)cccc2C1=O	19	33	82*	16	-3	-2	49*
O=C(NCC1COCCO1)c1cc(COc2c(F)cccc2F)on1 (centres undefined)	10	-10	0	-1	-7	-2	.
Cc1cc(Cl)c(S(=O)(=O)NC2CCCC2)cc1OCC(=O)NC1CCCCC1	14	-10	80*	27	3	1	72*
Cc1cc(Cl)ccc1NC(=O)NC1CCN(S(=O)(=O)c2ccc(F)cc2)CC1	34	2	59*	3	0	-1	76*
COc1ccc(C=O)cc1OC(=O)N1CCOCC1	8	-13	-1	-7	1	-1	.
COc1ccc(NS(=O)(=O)c2cn(C)cn2)cc1OC	-16	-5	-4	-5	-1	3	.
O=C(CN(C(=O)CCC(=O)Nc1nccs1)c1ccccc1F)NCCc1ccccc1	12	.	1	-2	-1	-2	.
Cc1nc(Nc2nc3ccccc3o2)nc(C)c1C	-52	-9	0	20	9	-1	.
COc1cc2c3nnc(-c4ccccc4)c-3cn(Cc3ccc(F)cc3)c2cc1OC	46	7	14	-27	9	-4	.
SMILES	Mdm2 MdmX PPI	CSC inhib	MPTP inh	Beta cell apopt	SKKanGAS inh	GRIN3A LBD mod	MPTP counter	others
O=S1(=O)c2cccc3cccc(c23)N1Cc1nnc(-c2ccccc2Br)o1	19	15	76*	0	13	-2	47*
O=C1NC(=Nc2ccc(Cl)cc2)SC1Cc1cc(Cl)ccc1Cl (centres undefined)	2	.	65*	.	82*	-6	84*
Cc1cccc(S(=O)(=O)C(C#N)c2nc3ccccc3nc2N2CC(C)OC(C)C2)c1 (centres undefined)	36	32	56*	28	18	1	71*
COc1ccc(Nc2ncnc3sccc23)cc1OC	21	-4	0	-3	5	-3	.
Fc1ccccc1CNCCC(Cc1ccccc1)c1ccc2c(c1)OCO2 (centres undefined)	25	-17	85*	-10	-12	-1	-1	MPTP swell DR=5.4*;MPTP cs DR=16*
CCCc1ccc(C(=O)NC(=O)c2ccccc2O)cc1	16	13	59*	0	12	-6	91*
c1ccc(-c2cc(-c3nc4ccccc4[nH]3)c3ccccc3n2)cc1	41	64	98*	21	7	22*	83*
COc1cc(NC(=S)NCCC(c2ccccc2)c2ccccc2)c(OC)cc1Cl	31	37	97*	57	19	24*	81*
COc1cc2[nH]c(C(=O)Nc3ccc(F)cc3)cc2c(OC)c1OC	39	1	1	17	-3	.	.
OCCNCc1cccc(OCc2ccc(Cl)cc2)c1	10	14	64*	6	4	-1	-9	MPTP swell DR=5.6*;MPTP cs DR=>80
COC(=O)c1sc2nc(-c3ccccc3)nc(N3CCN(C)CC3)c2c1C	.	.	76*	.	4	3	-10	MPTP swell DR=9.8*;MPTP cs DR=>80
COc1cccc(NC(=O)NC2(C(F)(F)F)Oc3ccccc3O2)c1	8	-20	97*	-9	2	-2	83*
Cc1ccc(C(=O)NNC(=S)NC(=O)c2ccc(Cl)cc2Cl)cc1	30	17	88*	.	98*	-10	8
O=C(CSC1=NCCS1)Nc1ccnc2ccccc12	3	9	68*	104*	11	-2	74*
CC1CCC(NC(=O)C(C)N2C(=O)C3CCCCC3C2=O)CC1 (centres undefined)	4	-7	0	-4	.	2	.
CCN(CC(=O)Nc1ccc(Br)cc1)C(=O)Cc1cccc(F)c1	14	0	1	-1	-5	-6	.
CCOC(=O)c1c(C(F)(F)C(F)(F)C(F)(F)C(F)(F)F)n[nH]c1C	25	.	73*	4	-4	-9	78*
COc1ccccc1C1CCN(c2cc(O)ccc2[N+](=O)[O-])CC1	-6	19	86*	0	20	13*	78*
S=C(NCc1cccs1)Nc1ccc(Br)cc1Cl	-28	-1	75*	-6	26	1	79*
